As a reminder, the AC50 is the concentration at which the activity in the assay is half-maximal.

The results in this text go back to PubChem BioAssay (EPA / NIEHS).

Conditions in all cases: mRNA level, 48 h; actives raise or lower the signal
Read-out in assay [1]: DNA damage-inducible transcript 3 (DDIT3), DDIT3 (gene 1649)
In words: LTEA_HepaRG_DDIT3: Life Technologies and Expression Analysis (LTEA) Assay for DNA damage-inducible transcript 3 (DDIT3) using HepaRG (AID 2283488). The essentials:
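Cells are human HepaRG liver cells treated for 48 h with eight half-log concentrations up to 100 uM in 0.5% DMSO. Transcript levels come from qRT-PCR normalized to three housekeeping genes, with activity fitted in both directions relative to vehicle.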

Read-out in assay [2]: Pro-epidermal growth factor (Homo sapiens) (UniProt P01133)
In words: LTEA_HepaRG_EGF: Life Technologies and Expression Analysis (LTEA) Assay for Epidermal growth factor (EGF) using HepaRG (AID 2283489). The essentials:
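Concentration-response mRNA assay: HepaRG cells dosed 48 h (max 100 uM, 0.5% DMSO), EGF measured by qRT-PCR and normalized to ACTB/GAPDH/POLR2A.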

Read-out in assay [3]: Early growth response protein 1 (EGR1) transcription factor, EGR1 (gene 1958)
In words: LTEA_HepaRG_EGR1: Life Technologies and Expression Analysis (LTEA) Assay for Early growth response protein 1 (EGR1) transcription factor using HepaRG (AID 2283490). The essentials:
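EGR1 transcript levels quantified by qRT-PCR (Fluidigm arrays) against three housekeeping genes after 48 h chemical exposure of HepaRG cells. Eight-point half-log series topping at 100 uM, 0.5% DMSO vehicle, analyzed for gain or loss.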

Read-out in assay [4]: Ezrin (EZR), EZR (gene 7430)
In words: LTEA_HepaRG_EZR: Life Technologies and Expression Analysis (LTEA) Assay for Ezrin (EZR) using HepaRG (AID 2283491). In outline: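 Differentiated human HepaRG cells, 48 h after plating, were exposed in serum-free induction medium for 48 hours to eight half-log concentrations up to 100 uM in 0.5% DMSO. EZR mRNA was measured by TaqMan qRT-PCR, normalized to ACTB, GAPDH and POLR2A, and fitted bidirectionally against DMSO.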

Read-out in assay [5]: Cytochrome P450 3A7 (Homo sapiens) (UniProt P24462)
In words: LTEA_HepaRG_CYP3A7: Life Technologies and Expression Analysis (LTEA) Assay for CYP3A7 using HepaRG (AID 2283492). In outline:
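qRT-PCR of CYP3A7 in HepaRG lysates after 48 h treatment; concentration-response (8 points, max 100 uM) analysed bidirectionally relative to 0.5% DMSO controls.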

Read-out in the next assay: CYP3A5 (gene 1577)
In words: LTEA_HepaRG_CYP3A5: Life Technologies and Expression Analysis (LTEA) Assay for CYP3A5 using HepaRG (AID 2283493). The essentials: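 Human HepaRG hepatic cells receive 48 h chemical treatment at eight concentrations (half-log steps from 100 uM) in 0.5% DMSO. Expression of CYP3A5 is quantified by Fluidigm qRT-PCR and normalized to three reference genes.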

Read-out in assay [6]: Fatty Acid-Binding Protein 1 (FABP1), FABP1 (gene 2168)
In words: LTEA_HepaRG_FABP1: Life Technologies and Expression Analysis (LTEA) Assay for Fatty Acid-Binding Protein 1 (FABP1) using HepaRG (AID 2283494). In outline:
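FABP1 expression by TaqMan qRT-PCR, normalised to three housekeeping genes, in HepaRG cells after 48 h chemical treatment. Eight-point half-log series topping at 100 uM in 0.5% DMSO, duplicates; gain or loss fitted relative to vehicle.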

Read-out in assay [7]: Cytochrome P450 4A22 (Homo sapiens) (UniProt Q5TCH4)
In words: LTEA_HepaRG_CYP4A22: Life Technologies and Expression Analysis (LTEA) Assay for Cytochrome P450 4A22 (CYP4A22) using HepaRG (AID 2283495). In outline:
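Concentration-response (8 points, max 100 uM, 0.5% DMSO) in human HepaRG liver cells after 48 h exposure. CYP4A22 mRNA by TaqMan qRT-PCR with housekeeping-gene normalization.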

Read-out in assay [8]: Cytochrome P450 7A1 (Homo sapiens) (UniProt P22680)
In words: LTEA_HepaRG_CYP7A1: Life Technologies and Expression Analysis (LTEA) Assay for Cytochrome P450 7A1 (CYP7A1) using HepaRG (AID 2283496). The essentials:
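HepaRG, 48 h exposure, 8-pt half-log series from 100 uM, 0.5% DMSO vehicle, duplicates. Readout: TaqMan qRT-PCR mRNA vs three housekeeping genes; bidirectional curve fit against DMSO baseline.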

Read-out in assay [9]: Glutathione S-Transferase (GSTA2), GSTA2 (gene 2939)
In words: LTEA_HepaRG_GSTA2: Life Technologies and Expression Analysis (LTEA) Assay for Glutathione S-Transferase (GSTA2) using HepaRG (AID 2283497). In outline: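 GSTA2 transcript levels came from Fluidigm TaqMan qRT-PCR normalized to three housekeeping genes, fitted in both directions against DMSO. HepaRG cultures received chemicals for 48 h in serum-free induction medium (0.5% DMSO), 8 half-log concentrations up to 100 uM, duplicate.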

Read-out in assay [10]: Glutamate-cysteine ligase catalytic (GCLC), GCLC (gene 2729)
In words: LTEA_HepaRG_GCLC: Life Technologies and Expression Analysis (LTEA) Assay for Glutamate-cysteine ligase catalytic (GCLC) using HepaRG (AID 2283498). The essentials:
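Expression by TaqMan qRT-PCR, normalized to three housekeeping genes (ACTB, GAPDH, POLR2A), with up- or down-regulation fitted against DMSO. HepaRG cells dosed in duplicate for 48 h with 8 half-log concentrations up to 100 uM, vehicle 0.5% DMSO.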

Read-out in assay [11]: growth arrest and DNA damage 45 (GADD45G), GADD45G (gene 10912)
In words: LTEA_HepaRG_GADD45G: Life Technologies and Expression Analysis (LTEA) Assay for growth arrest and DNA damage 45 (GADD45G) using HepaRG (AID 2283499). In outline: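 Concentration-response in HepaRG: 48 h dosing, 0.5% DMSO, highest level 100 uM. GADD45G expression by qRT-PCR, normalised to endogenous controls; bidirectional fit to DMSO.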

Read-out in assay [12]: Glutamate-cysteine ligase regulatory (GCLM), GCLM (gene 2730)
In words: LTEA_HepaRG_GCLM: Life Technologies and Expression Analysis (LTEA) Assay for Glutamate-cysteine ligase regulatory (GCLM) using HepaRG (AID 2283500). In outline: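 Endpoint is GCLM transcript level by qRT-PCR, normalized to three housekeeping genes, after 48 h chemical exposure of human HepaRG cells (0.5% DMSO vehicle, top 100 uM, half-log dilutions). Fitting was bidirectional relative to DMSO.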

Read-out in assay [13]: Heat shock 70 kDa protein 1 (HSPA1A), gene 3303
In words: LTEA_HepaRG_HSPA1A: Life Technologies and Expression Analysis (LTEA) Assay for Heat shock 70 kDa protein 1 (HSPA1A) using HepaRG (AID 2283502). The essentials:
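Cells were plated and cultured for 48 h, then switched to serum-free induction medium. Chemicals were added at eight half-log concentrations up to 100 uM for 48 h. RNA was then isolated and HSPA1A measured by qRT-PCR with bidirectional curve fitting against DMSO.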

Read-out in assay [14]: Hypoxia-inducible factor 1-alpha (Homo sapiens) (UniProt Q16665)
In words: LTEA_HepaRG_HIF1A: Life Technologies and Expression Analysis (LTEA) Assay for Hypoxia-inducible factor 1 (HIF1A) Trancription factor using HepaRG (AID 2283503). In outline:
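HIF1A transcript level read by qRT-PCR (ACTB, GAPDH, POLR2A normalization) after 48 h chemical exposure of HepaRG cultures. Eight half-log concentrations, top 100 uM, 0.5% DMSO vehicle, duplicates; bidirectional curve fit against DMSO baseline.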

Read-out in assay [15]: 3-Hydroxy-3-Methylglutaryl-CoA Synthase 2 (HMGCS2), HMGCS2 (gene 3158)
In words: LTEA_HepaRG_HMGCS2: Life Technologies and Expression Analysis (LTEA) Assay for 3-Hydroxy-3-Methylglutaryl-CoA Synthase 2 (HMGCS2) using HepaRG (AID 2283504). In outline:
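This steatosis marker was read as HMGCS2 mRNA change in HepaRG cells treated 48 h with up to 100 uM chemical. Normalisation used housekeeping genes; activity in either direction was fitted relative to 0.5% DMSO vehicle.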

Read-out in a further assay: HGF (gene 3082)
In words: LTEA_HepaRG_HGF: Life Technologies and Expression Analysis (LTEA) Assay for Hepatocyte Growth Facto (HGF) using HepaRG (AID 2283505). In outline: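 Using HepaRG monolayers kept in 0.5% DMSO, chemicals were tested in duplicate over eight half-log concentrations from 100 uM for 48 h. Endpoint: HGF mRNA change relative to DMSO, normalized to ACTB/GAPDH/POLR2A.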

Read-out in assay [16]: Insulin Like Growth Factor 1 (IGF1), IGF1 (gene 3479)
In words: LTEA_HepaRG_IGF1: Life Technologies and Expression Analysis (LTEA) Assay for Insulin Like Growth Factor 1 (IGF1) using HepaRG (AID 2283506). In outline:
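Cells are thawed, plated and cultured 48 h, then exposed in duplicate to chemical (highest 100 uM, half-log steps, 0.5% DMSO) for another 48 h. Total RNA is analysed by Fluidigm qRT-PCR for IGF1 expression relative to vehicle.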

Read-out in assay [17]: Intercellular Adhesion Molecule 1 (ICAM1), ICAM1 (gene 3383)
In words: LTEA_HepaRG_ICAM1: Life Technologies and Expression Analysis (LTEA) Assay for Intercellular Adhesion Molecule 1 (ICAM1) using HepaRG (AID 2283507). In outline: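 Using the human liver line HepaRG, compounds are tested in duplicate over 48 h at concentrations up to 100 uM. Expression is determined by TaqMan qRT-PCR, normalized to endogenous controls, and analysed relative to 0.5% DMSO vehicle.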

Read-out in assay [18]: Glutathione S-transferase M3 (GSTM3), GSTM3 (gene 2947)
In words: LTEA_HepaRG_GSTM3: Life Technologies and Expression Analysis (LTEA) Assay for Glutathione S-transferase M3 (GSTM3) using HepaRG (AID 2283501). The essentials: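 Expression of GSTM3 is determined by qRT-PCR in human liver HepaRG cells treated 48 h with an 8-point half-log range from 100 uM in 0.5% DMSO.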

Active and inactive are the calls of the source. Rule for the calls: active = hit-call score of the fitted dose curve at least 0.9, where 1 is the maximum; inactive = score below 0.9.

Sequence of Hypoxia-inducible factor 1-alpha (Homo sapiens) (Q16665 whole entry, looked up): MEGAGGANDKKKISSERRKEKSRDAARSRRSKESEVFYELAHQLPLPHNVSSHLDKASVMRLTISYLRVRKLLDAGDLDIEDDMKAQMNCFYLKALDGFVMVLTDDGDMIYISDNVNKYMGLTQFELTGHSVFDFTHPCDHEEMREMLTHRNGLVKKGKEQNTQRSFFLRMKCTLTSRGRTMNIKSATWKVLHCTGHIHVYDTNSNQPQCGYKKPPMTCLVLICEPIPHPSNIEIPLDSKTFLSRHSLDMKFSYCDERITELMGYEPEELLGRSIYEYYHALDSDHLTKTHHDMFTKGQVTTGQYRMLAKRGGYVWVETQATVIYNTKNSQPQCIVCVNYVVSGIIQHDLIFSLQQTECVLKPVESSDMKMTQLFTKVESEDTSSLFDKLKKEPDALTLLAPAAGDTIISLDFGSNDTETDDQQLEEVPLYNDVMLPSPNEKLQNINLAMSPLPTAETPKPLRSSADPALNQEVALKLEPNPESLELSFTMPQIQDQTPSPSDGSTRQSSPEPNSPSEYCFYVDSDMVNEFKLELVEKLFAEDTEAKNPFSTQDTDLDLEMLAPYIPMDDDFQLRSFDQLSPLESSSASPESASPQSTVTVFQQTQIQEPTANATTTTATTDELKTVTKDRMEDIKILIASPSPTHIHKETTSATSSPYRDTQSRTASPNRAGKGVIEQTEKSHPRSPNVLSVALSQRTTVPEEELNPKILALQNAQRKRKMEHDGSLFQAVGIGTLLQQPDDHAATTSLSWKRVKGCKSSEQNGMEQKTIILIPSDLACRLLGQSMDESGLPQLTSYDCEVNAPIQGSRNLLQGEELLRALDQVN
Sequence of Cytochrome P450 3A7 (Homo sapiens) (P24462 whole entry, looked up): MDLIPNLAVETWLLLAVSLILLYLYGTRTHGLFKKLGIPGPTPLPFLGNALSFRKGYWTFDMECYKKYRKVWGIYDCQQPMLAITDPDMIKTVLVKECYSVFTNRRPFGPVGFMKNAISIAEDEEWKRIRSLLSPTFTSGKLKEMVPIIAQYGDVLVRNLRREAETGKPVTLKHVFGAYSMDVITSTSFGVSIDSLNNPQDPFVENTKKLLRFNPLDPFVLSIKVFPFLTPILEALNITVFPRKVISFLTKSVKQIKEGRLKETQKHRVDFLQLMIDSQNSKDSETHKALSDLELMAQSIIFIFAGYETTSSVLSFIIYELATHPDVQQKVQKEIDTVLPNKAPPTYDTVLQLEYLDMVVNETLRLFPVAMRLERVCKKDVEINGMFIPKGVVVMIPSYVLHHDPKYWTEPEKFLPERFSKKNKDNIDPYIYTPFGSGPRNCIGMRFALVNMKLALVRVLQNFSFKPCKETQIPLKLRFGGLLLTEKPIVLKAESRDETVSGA

On to `Oc1c(Cl)c(Cl)c(Cl)c(Cl)c1Cl`, for which the AC50 in assay [1] was 11.7 µM (active); in assay [2], 25.5 µM (active); in assay [3], 8.53 µM (active); in assay [4] it was 1.58 µM (active); in assay [5], 4.85 µM (active); with CYP3A5 (gene 1577), 10.6 µM (active). Moreover, the AC50 in assay [6] is 2.35 µM (active); in [7] it was 3.87 µM (active); in assay [8], 3.88 µM (active); in [9], 3.87 µM (active); in assay [10] it was 1.97 µM (active); in assay [11] it was 12.6 µM (active). Besides, the AC50 was 2.1 µM (active) in assay [12]; 6.34 µM (active) in assay [13]; 5.16 µM (active) in [14]; 4.84 µM (active) in assay [15]; 6.52 µM (active) in assay [16]. Moreover, the molecule was called inactive (with HGF (gene 3082); in assay [17]).
In the case of `CCCCCCCCCc1ccc(O)cc1`, the call (in [1]; in [2]; in assay [3]; in assay [4]; in assay [5]; in the assay with CYP3A5 (gene 1577)) was inactive. Moreover, the result in [8], in assay [9], in [10], in assay [11], in assay [12] and in [18] was inactive. Further, the call in assay [13], in [14], in assay [16] and in [17] was inactive. In addition, the AC50 in assay [6] was 50 µM (active); in [7], 31.9 µM (active); in assay [15] it was 50 µM (active).
`Cc1ccccc1CO[C@@H]1C[C@@]2(C(C)C)CC[C@]1(C)O2`: the molecule was classed as inactive (in [1]; in assay [2]; in assay [3]; in assay [4]; in [5]; in the assay with CYP3A5 (gene 1577)). In addition, the molecule was called inactive in [6], in [7], in assay [8], in [9], in assay [10] and in [11]. Besides, the molecule was classed as inactive (in [12]; in assay [14]; in assay [15]; in the assay with HGF (gene 3082); in assay [16]; in assay [17]). The AC50 in [13] was 50 µM (active).
As for `Cc1cc(O)ccc1Cl`, the molecule was classed as inactive (in [1]; in assay [2]; in [3]; in [4]; in [5]; with CYP3A5 (gene 1577)). The molecule was called inactive in [6], in assay [7], in [8], in [9], in assay [10] and in assay [11]. Moreover, the result in assay [12], in assay [18], in assay [13], in assay [14], in assay [15] and in [16] was inactive. For the same molecule, in assay [17], the call was inactive.
Take `O=C(N[C@H]1CN2CCC1CC2)c1cc2ccoc2cn1`: the result (in [1]; in [2]; in assay [3]; in assay [4]; in assay [5]; in the assay with CYP3A5 (gene 1577)) was inactive. The molecule was classed as inactive in assay [6], in assay [7], in [8], in assay [9], in [10] and in assay [11]. Moreover, the call (in [12]; in assay [18]; in assay [13]; in assay [14]; in assay [15]; with HGF (gene 3082)) was inactive. Besides, the call in assay [16] and in assay [17] was inactive.
Take `CCC(C)(c1ccc(O)cc1)c1ccc(O)cc1`: the result (in assay [1]; in assay [2]; in assay [3]; in assay [4]; in [5]; in the assay with CYP3A5 (gene 1577)) was inactive. Besides, the molecule was called inactive in [6], in assay [7], in [9], in [10], in assay [11] and in assay [12]. Moreover, the molecule was classed as inactive in assay [18], in assay [13], in [14], in assay [15], in [16] and in assay [17]. In addition, the AC50 in assay [8] is 50 µM (active).
